# Measurements published in ChEMBL document CHEMBL3988442, “University of Dundee, Small-Polar-MMV Screening Library” (2021).
# Out of some 69,000 compounds screened, about 30 (0.04%) showed an effect of 50% or more. What follows is part of a selection rich in strong results, with near analogues and random picks from the rest.
# Target: T1, Histidine--tRNA ligase (Trypanosoma cruzi (strain CL Brener)) (UniProt Q4DA54)
# T1 sequence (whole entry): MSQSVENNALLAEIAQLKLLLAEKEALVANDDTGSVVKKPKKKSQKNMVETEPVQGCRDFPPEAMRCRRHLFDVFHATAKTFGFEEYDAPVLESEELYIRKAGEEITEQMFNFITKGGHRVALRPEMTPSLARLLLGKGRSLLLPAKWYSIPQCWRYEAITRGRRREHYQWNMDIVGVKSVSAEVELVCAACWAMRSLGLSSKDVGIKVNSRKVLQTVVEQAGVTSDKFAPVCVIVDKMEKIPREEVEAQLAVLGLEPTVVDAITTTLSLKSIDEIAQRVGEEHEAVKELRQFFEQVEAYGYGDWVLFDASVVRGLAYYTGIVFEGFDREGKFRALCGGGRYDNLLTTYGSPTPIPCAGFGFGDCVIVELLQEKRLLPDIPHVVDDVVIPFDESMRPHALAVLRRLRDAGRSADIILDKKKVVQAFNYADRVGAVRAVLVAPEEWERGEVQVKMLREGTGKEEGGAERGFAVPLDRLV
# Assay: Trypanosoma cruzi histidyl tRNA synthetase (Tc-HisRS)
# Assay type: functional
# Design: scale not given: direction of the effect not stated beside the values
# Settings: 30 µM
row,Structure (SMILES),Percent Effect
1,CCn1ncnc1C1CC(=O)NCc2nc(N3CCOCC3)sc21 (stereo unspecified),9.45%
2,CNC(=O)[C@H]1C[C@@H]2CN(C(=O)NC(C)C)C[C@H]1O2,1.03%
3,CC/N=c1/c(NC(=O)C2CC2)c(O)oc2ccccc12,3.51%
4,CCc1nccn1CC(=O)N1C[C@H]2CC[C@@H]1CN(c1ncccn1)C2,5.46%
5,COc1cccn(CC(=O)N2CCCC3(CCOCC3)C2)c1=O,9.9%
6,Cc1nnc(NC(=O)NCc2ccoc2)s1,7.43%
7,Cn1ccnc1CN1C[C@H]2CN(S(=O)(=O)c3ccccc3)CCN2C1=O,-1.49%
8,CC(=O)N1CC[C@@H]2O[C@@H](COCC(=O)N3CCCC3)CC[C@@H]21,2.63%
9,Cc1ccc(C(=O)N2CC[C@@H]3[C@H]2CCC(=O)N3c2ccccc2)o1,2.73%
10,O=C(c1ccnnc1)N1CCN2C[C@H](Oc3cccc(F)c3)C[C@H]2C1,1.62%
11,CCN(CC)CCNC(=O)CCc1c(C)nn(-c2ccccc2Cl)c1C,0%
12,CC(C)(C)c1nc(CNC2CCCN(c3cccnn3)C2)no1 (stereo unspecified),0.595%
13,Cn1cc(NC(=O)NCc2ccsc2)ccc1=O,72.7%
14,CCN(CC)CCNC(=O)CCc1c(C)nn(-c2ccc(Cl)cc2)c1C,2.27%
15,Cc1cccc(CN2CC[C@@H]3[C@@H](CO[C@H]3CNc3ncccn3)C2)n1,10.5%
16,Cc1cnc(N2C[C@@H]3[C@@H](C2)OCC(=O)N3C)nc1,7.36%
17,O=C(Cn1c(=O)nc2n1C(=O)N(c1ccccc1)C2)NC1CCCCC1,6.06%
18,CC(C)Oc1ccccc1C1CC(=O)Nc2nc(N3CCOCC3)sc21 (stereo unspecified),1.24%
19,COc1ccccc1C1CC(=O)Nc2nc(N3CCCCC3)sc21 (stereo unspecified),74.5%
20,O=C(Nc1cccnc1)[C@H]1CO[C@H]2CCN(c3ncc(F)cn3)C[C@H]2C1,8.11%
21,CC1CCN(c2ccc(C(=O)N3CCCC3c3nncn3C)cn2)CC1 (stereo unspecified),3.87%
